# High-throughput results from PubChem BioAssay.
# LGR2 inh – inhibitors of bursicon-induced Drosophila LGR2 receptor cAMP signaling; HEK293 LGR2, CRE-luciferase, bursicon-stimulated, 4 h; inhibition, % at 9.99 µM; 380,000 tested, 0.35% active; AID 720647;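 active means drop in luminescence signal, shown as inhibition above about 50% in the replicate tests, limit read from the data, passing the limit was not always enough; inconclusive means probably only some replicates passing the limit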;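 further: agonist challenge used bursicon conditioned medium at about half maximal strength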
# TWEAK Fn14 block – TWEAK-Fn14 signaling inhibition | AID 1159606 | 360,000 tested, 2% active | TWEAK-stimulated Fn14 reporter cells, luciferase luminescence, 8 h | inhibition, % at 10 µM; in the data active means inhibition above about 50%
# EWS-Fli inh – EWS/Fli transcriptional activity inhibition; A673 NR0B1-luciferase reporter, viability-normalised; inhibition, % at 12.6 µM; 350,000 tested, 0.67% active; AID 651661;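 active means mean inhibition of at least 50% after viability correction, with every replicate also passing that limit; inconclusive means mean reaches 50% but only one of two replicates passes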;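 further: firefly luciferase signal divided by Alamar Blue viability fluorescence both relative to DMSO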
# TROY signal inh – TROY signaling inhibition; inhibition, % at 10 µM; 360,000 tested, 0.98% active; Q293 LMP1-TROYcd NF-kB luciferase reporter, 4 h;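 active means compounds whose plate-normalised and pattern-corrected inhibition of the luciferase reporter signal at the single screening dose is 50% or more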
# PAX8 inh HTS – PAX8 transcriptional activity inhibition | RMG-I TPO-luciferase reporter, SteadyGlo, 24 h | inhibition, % at 12.6 µM | 360,000 tested, 1.2% active | AID 652154;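 active means mean replicate inhibition at least 60% with every replicate also reaching 60%; inconclusive means only one of the two criteria is met; inactive means mean below 60% and not all replicates reaching 60%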;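 further: luciferase light reporting Pax8 driven TPO promoter activity; plate controls were median of neutral control wells for no effect and mitoxantrone controls for full effect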
# The depositor's hits bear a star; ? = inconclusive; · = no result given. Only some compounds are listed: those with a hit (about 2.8% of all), similar ones and a draw of the others.
SMILES,LGR2 inh,TWEAK Fn14 block,EWS-Fli inh,TROY signal inh,PAX8 inh HTS
O=C1c2ccccc2-c2nnc(-c3ccc(F)cc3)cc21,51*,75*,45,-2,-121
Cc1nnc(N2CCCC(C(=O)Nc3cc(F)ccc3F)C2)c2nn(-c3ccccc3)c(C)c12 (stereo not given),·,39,·,53*,·
COc1ccc(C(=O)C=Cc2ccc3c(c2)OCO3)cc1OC,-17,-20,-5,-29,-14
O=C(Nc1cccc(Cl)c1)c1ccc(S(=O)(=O)NCC2CCCO2)cc1 (stereo not given),0,63*,7,4,11
CC(=O)NC(=O)c1ccc(-c2ccc(Cl)cc2)o1,·,-10,-38,-47,-39
O=C(C[C@@H]1C[C@@H]2c3cc(NC(=O)Nc4ccc(F)cc4)ccc3O[C@@H]2[C@@H](CO)O1)NC1CCCC1,-7,·,-8,·,10
C[C@H](CO)N1C[C@H](C)[C@@H](CN(C)Cc2ccccc2)Oc2ccc(NC(=O)Cn3cnnn3)cc2CC1=O,-12,·,-4,·,-1
Cc1noc(C)c1NC(=O)Nc1cccc2c1O[C@H](CN(C)Cc1ccc(C(=O)Nc3ccccc3N)cc1)[C@H](C)CN([C@H](C)CO)C2=O,-6,·,-7,·,-45
O=C(NCC[C@H]1CC[C@H](NC(=O)C2CCC2)[C@@H](CO)O1)c1cc(Cl)cc(Cl)c1,-4,·,6,·,16
CC(C)Nc1nc(NCc2ccccc2)c2sccc2n1,·,3,22,57*,29
C/C(=N\Nc1ccc(C(=O)c2c(C)cc3ccccn23)cc1[N+](=O)[O-])c1ccc(O)cc1,15,62*,-33,19,2
c1cc(-c2cc3cc(N4CCOCC4)ccc3o2)cs1,-13,65*,49,38,-205
C[C@H]1CN([C@@H](C)CO)C(=O)c2c(c3ccccc3n2C)-c2ccccc2CO[C@@H]1CN(C)C(=O)[C@@H](Cc1ccccc1)N(C)C,5,·,-42,·,-2
Cc1ccc(NC(=O)COC(=O)c2nn(-c3ccc(Cl)cc3)cc2O)cc1,-22,1,-2,-6,-97
COc1ccc(-c2ccc3c(c2)[C@@H]2[C@@H](CCN2S(=O)(=O)c2ccc(F)cc2)[C@@H](CO)N3C)cc1,-3,·,9,·,7
Cc1nn(C)c(C)c1/C=C(/C(=O)C(C)(C)C)n1cncn1,23,12,22,-4,58
C[C@@H]1CCCCO[C@@H](CN(C)C(=O)Nc2ccccc2)[C@H](C)CN([C@@H](C)CO)C(=O)c2cc(NC(=O)Nc3ccc(F)cc3)ccc2O1,-12,·,3,·,13
O=C(NCCCN1CCOCC1)c1ccc(CNS(=O)(=O)c2ccc(Br)cc2)cc1,3,0,5,-13,132*
O=C1C=C(N2CCCCC2)c2ccccc2C1=O,20,14,-2,-1,87*
O=C(Nc1ccc(F)cc1)N1CCCCN2[C@H](CO)[C@@H](c3ccc(C4=CCCCC4)cc3)[C@H]2C1,1,·,?,·,74*
CN1C(=O)c2cc(NC(=O)C3CCC3)ccc2OC[C@@H]2O[C@@H](CC(=O)NCc3ccccc3F)CC[C@H]21,1,·,-7,·,-23
CCCCOCCCNc1ncnc2c1[nH]c1ccccc12,·,60*,·,38,·
C[C@@H]1CCCCO[C@@H](CN(C)C(=O)NC2CCCCC2)[C@H](C)CN([C@@H](C)CO)C(=O)c2cc(NC(=O)Nc3ccc4c(c3)OCO4)ccc2O1,5,·,12,·,28
COc1ccc(C(=O)Nn2c(SCC(=O)NCc3ccccc3)nc3ccccc3c2=O)cc1,·,85*,·,78*,54
Cc1c(C(=O)Nc2cccc(Cl)c2)oc2ccc(S(=O)(=O)N3CCC4(CC3)OCCO4)cc12,-4,62*,9,22,·
CCOc1cc(/C=C/C(=O)Nc2ccc(C(=O)NCCN(CC)CC)cc2)ccc1OCC(C)C,103*,-28,55*,-8,78*
COc1ccc2c3c(n(C)c2c1)[C@@H](CO)N(S(=O)(=O)c1ccc(C)cc1)CC31CN(S(=O)(=O)c2ccc(C)cc2)C1,-6,·,8,·,·
COc1ccc(/C=N/Nc2nc3ccccc3s2)cc1O,86*,74*,-26,60*,12
O=C(NCc1ccco1)C1Cc2c(-c3cccc(F)c3)ccnc2O1 (stereo not given),-22,7,54*,18,31
COc1ccc(NC(=O)Nc2ccc3c(c2)C(=O)N([C@H](C)CO)C[C@@H](C)[C@@H](CN(C)Cc2ccc(Cl)c(Cl)c2)OCCCC[C@H](C)O3)cc1,18,·,1,·,56
